From PubChem BioAssay (NCI) come the findings set out here.

Molecules are shown by their SMILES. About 83,000 compounds went through this panel and 20% of them were active in at least one assay; those are over-represented in the sample as a whole.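 For each line, cells grew in 96-well plates with the test compound present at a single concentration for 48 hours.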 Active and inactive are the calls of the source. Rule for the calls: active = growth percent below 10; inactive = the rest.

For the test, the system named is HL-60(TB) leukemia. Briefly: NCI-60 one-dose screen, 48 h (100 = growth as untreated, 0 = no growth, -100 = all killed). The settings on record: 10 µM unless noted.
With `C#CC#CC#CC#CC#CC#CC#CC#CCC1OC[C@H](COC(=O)O[C@@H](C(=O)O[C@H]2C[C@@]3(O)[C@@H](OC(=O)c4ccccc4)[C@@H]4[C@]5(OC(C)=O)CO[C@@H]5C[C@H](O)[C@@]4(C)C(=O)[C@H](OC(C)=O)C(=C2C)C3(C)C)[C@@H](NC(=O)c2ccccc2)c2ccccc2)O1` (stereo not given in full), the growth was 8.1% (active).
With `N#Cc1c2c(c(N)[nH]c1=O)C(=O)NC2(O)c1ccccc1` (stereo not given) the figure was 93.8% (inactive); with `Cc1ccc(-c2csc(NC(=O)c3ccccc3CN3C(=O)c4ccccc4C3=O)n2)cc1`, 95.3% (inactive); with `COC(=O)[C@H](Cc1ccc(O)cc1)NC(=O)[C@@H](OC)[C@@H]1Cc2cc3cc(OC4CC(OC5CC(O)C(O)C(C)O5)C(O)C(C)O4)c(C)c(O)c3c(O)c2C(=O)[C@H]1OC1CC(OC2CC(OC3CC(C)(O)C(O)C(C)O3)C(O)C(C)O2)C(O)C(C)O1` (stereo not given in full), 8.2% (active).
With `CCCCCC(=O)Oc1ccc(/C(=C(\C)c2ccccc2)c2ccc(OCCN3CCCCC3)cc2)cc1` the figure was 70.2% (inactive).
With `CC1Cc2c(Cl)ncnc2N(C)c2ccc(Cl)cc21` (stereo not given), the growth was 13.3% (inactive).
The result for `S=C(NCc1ccccc1)NCc1ccccc1` reads 84.7% (inactive); that for `Clc1ccc(N2CCN(CCCN3CCN(c4cccc(Cl)c4)CC3)CC2)cc1`, 17% (inactive).
`COc1cccc(/C=C2\COc3ccc(O)c(O)c3C2=O)c1`: the growth is -20% (active).
The result for `Cc1ccc2oc(=O)cc(C3c4ccc([nH]4)C(c4cc(=O)oc5ccc(C)cc45)c4ccc([nH]4)C(c4cc(=O)oc5ccc(C)cc45)c4ccc([nH]4)C(c4cc(=O)oc5ccc(C)cc45)c4ccc3[nH]4)c2c1` (stereo not given) reads -24% (active); that for `Fc1cccc(COc2ccc(Nc3ncnc4onc(-c5ccccc5)c34)cc2)c1`, 7.34% (active); that for `CC/C=C\CCC/C=C1/C(=O)C=C[C@@H]1C/C=C\CCCC(=O)O`, 10.9% (inactive).
With `COc1cc2c(cc1OC)C(=O)/C(=C/c1cc(-c3ccc4c(c3)OCO4)n[nH]1)C2` the figure was -43.8% (active); with `NS(=O)(=O)c1ccc(-n2ncc3c(SCc4ccccc4)ncnc32)cc1`, 88.1% (inactive); with `CC/C(=C(/c1ccc(OCCN(C)C)cc1)c1ccc(OC(=O)CCCCC(=O)c2c(C)[nH]c(/C=C3\N=C(c4ccc[nH]4)C=C3OC)c2C)cc1)c1ccccc1`, 82.2% (inactive).
The result for `CC(=O)Nc1cccc(-c2ccc3c(c2)NC(=O)/C3=C\c2ccc[nH]2)c1` reads 20.2% (inactive); that for `COc1cccc(-c2nn(-c3ccccc3)cc2-c2ccnc(-c3cccnc3)c2)c1`, 56.8% (inactive); that for `C(CCCC1=NCCO1)CCCC1=NCCO1`, 112% (inactive).
For `COC(=O)c1oc2c(C(=O)/C=C/c3ccc(OC)cc3)c(OCCN3CCOCC3)ccc2c1C`, the growth was -24.1% (active).
With `Fc1ccc([I+]c2ccc(F)cc2)cc1` the figure was 54.5% (inactive); with `Cc1nc(-c2ccc(Cl)cc2)ccc1NC(=O)Nc1cccc(C(F)(F)F)c1`, 79.7% (inactive); with `Cc1ccc(CSCc2ccc(C(=O)NC3CC3)o2)cc1`, 59.5% (inactive).
For the molecule `COc1ccc(NC(=O)CSc2nc3ccccc3c(=O)n2-c2ccccc2C(F)(F)F)c(OC)c1OC`, the growth was 103% (inactive).
For `COc1cccc(C2C(C#N)=C(N)Oc3c2ccc2ccccc32)c1` (stereo not given), the growth was -30.3% (active).
With `CCCCC[C@H]1C/C=C2/C(=O)C(Cl)=C[C@@H]2C/C=C\CCCC(=O)O1` the figure was -9.03% (active).
The result for `O=C(N/N=C/c1cc2ccccc2n2nnnc12)Nc1ccccc1` reads 91.8% (inactive); that for `Cc1csc(Nc2nc(-c3ccccn3)nc(C(Cl)(Cl)Cl)n2)n1`, 77.4% (inactive).
With `COc1cc2nccc(Oc3ccc(NC(=O)Nc4cc(C)on4)c(Cl)c3)c2cc1OC` the figure was 9.48% (active); with `CC[N+](C)(CC)CCO`, 96.9% (inactive).
With `COc1ccc2cc(C3=CC(=O)CCC3)ccc2c1`, the growth was 89.7% (inactive).
With `COc1ccc(-c2nn(-c3cccc(Cl)c3)cc2C2CC(c3ccccc3)=NN2C(C)=O)cc1` (stereo not given) the figure was 101% (inactive); with `O=C(Nc1ccccc1Cl)OCCN1CCOCC1`, 108% (inactive); with `O=S(O)c1cc(Cl)cc(Cl)c1OCc1ccccc1`, 109% (inactive).
Turning to `Fc1ccc(Nc2ncnc3ccc(-c4cnc5[nH]ccc5c4)cc23)cc1Cl`, the growth is -22.3% (active).
With `O=C1/C(=C/C(Cl)=C/c2ccccc2)SC(=S)N1CCc1ccc(O)cc1` the figure was -7.15% (active).
